Screens (PubChem)
Shown are actives, neighbours in structure and some others; about 4.7% of the full set was active somewhere.
TRHR ag: agonists of human TRH receptor | TRHR cells, calcium flux fluo-8, FDSS agonist mode | AID 493084 | P34981 | 360,000 tested, 0.18% active | activation, % at 2 µM
Target sequence (P34981 whole entry, looked up): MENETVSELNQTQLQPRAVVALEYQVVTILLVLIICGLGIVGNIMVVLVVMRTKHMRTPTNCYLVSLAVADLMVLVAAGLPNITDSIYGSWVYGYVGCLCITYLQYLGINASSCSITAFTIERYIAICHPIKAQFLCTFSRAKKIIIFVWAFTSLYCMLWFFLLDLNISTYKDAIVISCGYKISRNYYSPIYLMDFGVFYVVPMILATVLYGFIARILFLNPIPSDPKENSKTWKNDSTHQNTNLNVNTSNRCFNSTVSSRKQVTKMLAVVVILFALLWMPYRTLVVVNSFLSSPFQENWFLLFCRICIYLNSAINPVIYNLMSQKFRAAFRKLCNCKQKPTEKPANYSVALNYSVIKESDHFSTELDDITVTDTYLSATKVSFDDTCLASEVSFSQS
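Read-out: compound-evoked intracellular calcium rise in TRHR cells, fluo-8 dye, kinetic FDSS fluorescence at 1 s/cycle following a 10-cycle baseline. Cells cultured overnight before dye loading (30 min–1.5 h, RT).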
D1 ag: human D1 receptor agonism; P21728; HEK293 T-REx D1 cells, calcium flux, agonist mode; activation, % at 2 µM; 360,000 tested, 1% active
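Tetracycline-induced HEK293 TREx D1 cells, force-coupled to calcium signalling, were dye-loaded with a no-wash calcium kit. Compound was pin-added after a 10 s baseline. Fluorescence was read kinetically at 1 cycle/s for 180 s, with calcium rises flagged as agonism.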
D1 antagonist: antagonists of human D1 dopamine receptor; activity change, negative = inhibition, % at 10 µM; 360,000 tested, 3.2% active; AID 504652; HEK293 TREx D1 cells, calcium flux, dopamine EC80; hits give low values; in the data active = activity change below about -30%
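Kinetic fluorescence of a calcium dye serves as the read-out. D1-expressing Hek293 Trex cells, induced overnight at 30 C, are exposed to compound for 180 s before an EC80 dopamine addition, then read 180 s further.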
TRHR PAM: allosteric enhancers of human TRH receptor; P34981; TRHR cells, fluo-8 calcium fluorescence, EC20 TRH enhancement; enhancement, % at 2 µM; 360,000 tested, 0.66% active; AID 493056; in the data active = enhancement above about 30%
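Enhancer read-out: after compound pinning and an initial kinetic agonist-mode read, an EC20 of TRH (10 nM final) was injected and fluo-8 calcium signal (Ex 480/Em 530) followed at 1 s/cycle for 100 cycles in TRHR-expressing cells.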
D1 PAM: enhances dopamine response at the human D1 receptor. P21728. HEK293 TREx D1 cells, calcium flux, dopamine EC20 potentiation. potentiation, % at 10 µM. 360,000 tested, 0.036% active. AID 504651; in the data active = potentiation above about 30%
Hits are given with their value; – = inactive; · = no result given. Rule as the data show it, unless noted: active = activation above about 30%; inactive = the rest.

SMILES	TRHR ag	D1 ag	D1 antagonist	TRHR PAM	D1 PAM
O=C1NC(=S)S/C1=C/c1ccc(N2CCOCC2)o1	–	–	–	–	–
CN(C)S(=O)(=O)c1cc(NC(=O)CN2CCN(c3ccccc3F)CC2)ccc1Cl	–	–	-32	–	–
C=CCn1c(COc2cccc3ccc(C)nc23)nnc1SCC(=O)OC	–	–	–	–	–
CCc1ccccc1NC(=O)Cn1c(=O)n(Cc2ccc(OC)cc2)c(=O)c2oc3ccccc3c21	–	–	–	35	–
COc1ccc2oc(C(=O)OCC(=O)N3C(C)CCCC3C)c(C)c2c1 (stereo unspecified)	–	–	–	33	–
CC(C)C(=O)C1=Cc2cccc([N+](=O)[O-])c2OC1N1CCOCC1 (stereo unspecified)	–	–	-36	–	–
CCC(=O)c1c[nH]c(C(=O)NCc2cccs2)c1	–	–	–	–	–
Fc1ccc(OCc2nc(-c3ccc(Br)o3)no2)c(F)c1	–	–	–	–	–
CC(=O)c1ccc(N2CCN(C(=S)Nc3ccc(Oc4ccccc4)cc3)CC2)cc1	–	–	-33	–	–
COc1ccc(Cl)cc1NC(=O)C(C)OC(=O)C1=NNC(=O)CC1 (stereo unspecified)	–	–	-65.6	–	–
Cc1nc2ccccc2n1-c1ccccc1	–	–	–	–	–
Cc1ccc(-c2nc(C)c(CCNC(=O)C(=O)Nc3cc(C)ccc3C)s2)cc1	–	–	–	–	–
Cc1ccc(OCC(=O)NCC(c2ccc(Cl)cc2)N2CCCCC2)cc1 (stereo unspecified)	–	–	–	–	–
C=CCNC(=O)c1onc(CSc2cccc(OC)c2)c1C(=O)NCC=C	–	–	-49	–	–
O=C(Nc1ccc(Cc2ccncc2)cc1)c1ccc(S(=O)(=O)N2CCOCC2)cc1	–	–	-41	–	–
COc1ccc(NC(=O)c2cc(C3CC3)nc3c2c(C)nn3-c2ccccc2)c(OC)c1	–	–	–	–	–
Cc1ccc2c(c1)c(=O)c1ccccc1n2CCCC(=O)Nc1ccc(C)c(F)c1	–	–	-48	–	–
O=C(Oc1ccc2c(c1)O/C(=C\c1ccncc1)C2=O)c1cccs1	–	36.6	–	–	–
CC(=O)c1cc2c(cc1NS(=O)(=O)c1ccc(C)cc1)OCCO2	–	–	-37.3	–	–
CCN(c1ccccc1)c1nnc(NC(=O)Nc2ccc(C)cc2)s1	–	–	-34.5	–	–
CCC1CCCCN1C(=O)Cn1c(=O)n(-c2ccc(Cl)c(Cl)c2)c(=O)c2c(C)c(C(=O)N(C)C)sc21 (stereo unspecified)	–	–	-34.0	–	–
COc1ccc(C(=O)C[n+]2cccc(Br)c2)cc1	–	–	–	–	–
O=S(=O)(c1ccccc1)N1CCc2ccccc2C1	–	–	–	–	–
COc1ccc(-c2cc(-c3ccc(Cl)cc3)n[nH]2)c(O)c1	–	–	-34	–	–
CC(C)CN1C2CCCC1CC(NC(=O)c1ccc([N+](=O)[O-])cc1)C2 (stereo unspecified)	–	–	-48	–	–
SMILES	TRHR ag	D1 ag	D1 antagonist	TRHR PAM	D1 PAM
Cc1ccccc1Cn1c(C)c(CNCCCc2ccccc2)c(C(=O)O)c1C	–	–	–	–	–
CCN(CC)CCNC(=O)c1ccc(NC(=O)c2ccc(S(=O)(=O)N3CCCCCC3)cc2)cc1	–	–	-56.8	–	–
O=C(CCc1ccccc1)NNC(=S)NC(=O)c1ccccc1	–	–	–	–	–
C/C(=N\Nc1ncnc2sc(C)c(C)c12)c1ccccn1	55.0	281.4	–	–	–
OCCNc1c2ccccc2nc2c(F)c(F)c(F)c(F)c12	–	–	–	–	–
Cc1ccccc1C(=O)N1CCN(c2ccc(NC(=O)c3cccnc3)cc2)CC1	–	–	–	–	–
c1ccc(CCNCCOc2ccccc2)cc1	–	–	-53	–	–
Cc1ccc(C)c(NC(=O)CSc2c3c(nc4ccc(Cl)cc24)CCCC3)c1	–	–	–	–	–
Cc1ccccc1NC(=O)N1CCc2cc(S(=O)(=O)N3CCC(C)CC3)ccc21	–	–	–	–	–
CCOc1ccc2oc(C(=O)OCC(=O)N3C(C)CCCC3C)c(C)c2c1 (stereo unspecified)	–	–	–	–	–
CC1=Nc2cc(C(=O)NC(C)C)ccc2Sc2ccc(C)cc21	–	–	–	–	–
Cc1ccc(S(=O)(=O)N(C)C)cc1NC(=O)C(C)N(C)CCOc1ccc(Cl)cc1 (stereo unspecified)	–	30.1	–	–	·
Cc1ccc2c(c1)N(C(=O)CCC(=O)N1CCOCC1)CCO2	–	–	-31.2	–	–
